Measured values reported in PubChem BioAssay.
Active and inactive are the calls of the source. Unless noted, the rule behind the calls is not given here.

Tests used:
[1] = anti-His antibody binders, primary screen, artefact control for SMM control protein annotation, biochemical, small-molecule microarray, 635 nm fluorescence (AID 1128); conditions: anti-His Alexa647 antibody binding, higher = more signal;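 note: score merges feature fluorescence with signal-to-noise for each printed compound spot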
[2] = tested on: Human papillomavirus type 1a E7 protein (residues 1-88); assay: HPV1a E7 small-molecule binders, primary screen, biochemical, small-molecule microarray, residues 1-88, 635 nm (AID 1129); conditions: small-molecule microarray binding, fluorescence 635 nm; higher = more signal
[3] = molecular target: Focal adhesion kinase 1 (Homo sapiens) (UniProt Q05397); assay: small-molecule microarray binders of FAK, primary screen, biochemical, 635/667 nm fluorescence, BSA, DTT (AID 1130); conditions: PTK2 binding, 635 nm fluorescence, higher = more signal;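 note: composite of spot emission at 667 nm and signal to noise over triplicate slides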
Chain of Focal adhesion kinase 1 (Homo sapiens) (Q05397 whole entry, looked up): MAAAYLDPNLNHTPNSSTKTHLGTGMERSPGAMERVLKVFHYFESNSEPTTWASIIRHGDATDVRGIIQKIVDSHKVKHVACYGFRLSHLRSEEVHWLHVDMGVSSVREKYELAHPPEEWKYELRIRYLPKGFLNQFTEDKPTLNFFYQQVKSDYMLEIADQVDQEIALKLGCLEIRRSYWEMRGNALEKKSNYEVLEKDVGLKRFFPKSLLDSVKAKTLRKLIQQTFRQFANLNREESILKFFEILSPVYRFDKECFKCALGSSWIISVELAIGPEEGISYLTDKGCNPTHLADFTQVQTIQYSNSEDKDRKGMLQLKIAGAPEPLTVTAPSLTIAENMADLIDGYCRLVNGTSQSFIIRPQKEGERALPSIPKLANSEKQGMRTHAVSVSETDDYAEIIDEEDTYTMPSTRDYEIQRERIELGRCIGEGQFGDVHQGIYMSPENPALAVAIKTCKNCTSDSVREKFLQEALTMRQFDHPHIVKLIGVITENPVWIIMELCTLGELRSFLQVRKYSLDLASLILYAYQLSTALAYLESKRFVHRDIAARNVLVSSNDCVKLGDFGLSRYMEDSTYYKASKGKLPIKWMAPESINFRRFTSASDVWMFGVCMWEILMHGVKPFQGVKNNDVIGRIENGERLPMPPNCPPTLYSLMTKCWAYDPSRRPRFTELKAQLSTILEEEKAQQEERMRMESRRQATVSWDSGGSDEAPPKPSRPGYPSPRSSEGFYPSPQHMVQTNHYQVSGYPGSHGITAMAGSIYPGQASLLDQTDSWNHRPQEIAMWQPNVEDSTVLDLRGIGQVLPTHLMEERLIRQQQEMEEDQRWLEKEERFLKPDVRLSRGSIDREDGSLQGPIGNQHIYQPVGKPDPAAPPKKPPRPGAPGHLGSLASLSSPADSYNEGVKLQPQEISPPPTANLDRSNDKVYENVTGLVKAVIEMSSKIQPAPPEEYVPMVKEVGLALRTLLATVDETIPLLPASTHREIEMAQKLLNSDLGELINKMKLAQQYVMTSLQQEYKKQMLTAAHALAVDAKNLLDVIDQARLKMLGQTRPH

[4] = tested on: Fibrinogen (Alexa647-labelled); assay: fibrinogen binders on compound microarrays, profiling panel, artefact control for SMM control-protein annotation, biochemical, small-molecule microarray, 635/667 nm fluorescence (AID 1131); conditions: fibrinogen-A647 binding fluorescence, higher = more signal;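 note: z-score merges 667 nm fluorescence with per-spot signal-to-noise over triplicate slides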
[5] = molecular target: Follistatin (Homo sapiens) (UniProt P19883); assay: follistatin binders on small-molecule microarrays, primary screen, biochemical, small-molecule microarray, 635/667 nm fluorescence (AID 1132); conditions: FST binding, 635 nm fluorescence, higher = more signal
Chain of Follistatin (Homo sapiens) (P19883 whole entry, looked up): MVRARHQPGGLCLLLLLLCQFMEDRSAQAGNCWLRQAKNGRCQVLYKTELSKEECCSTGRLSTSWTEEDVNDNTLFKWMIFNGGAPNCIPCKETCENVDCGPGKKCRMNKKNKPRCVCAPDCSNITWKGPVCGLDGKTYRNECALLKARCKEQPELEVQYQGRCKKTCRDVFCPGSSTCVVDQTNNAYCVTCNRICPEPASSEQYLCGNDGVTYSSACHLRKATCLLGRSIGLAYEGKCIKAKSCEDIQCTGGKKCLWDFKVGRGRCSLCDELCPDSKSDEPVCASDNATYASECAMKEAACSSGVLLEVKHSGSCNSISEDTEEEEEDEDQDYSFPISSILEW

[6] = molecular target: Fibroblast growth factor 2 (Homo sapiens) (UniProt P09038); assay: FGF2 binders on small-molecule microarrays, primary screen, biochemical, small-molecule microarray, 635/667 nm fluorescence (AID 1133); conditions: small-molecule microarray binding, FGF2, fluorescence 635/667; higher = more signal
Chain of Fibroblast growth factor 2 (Homo sapiens) (P09038 whole entry, looked up): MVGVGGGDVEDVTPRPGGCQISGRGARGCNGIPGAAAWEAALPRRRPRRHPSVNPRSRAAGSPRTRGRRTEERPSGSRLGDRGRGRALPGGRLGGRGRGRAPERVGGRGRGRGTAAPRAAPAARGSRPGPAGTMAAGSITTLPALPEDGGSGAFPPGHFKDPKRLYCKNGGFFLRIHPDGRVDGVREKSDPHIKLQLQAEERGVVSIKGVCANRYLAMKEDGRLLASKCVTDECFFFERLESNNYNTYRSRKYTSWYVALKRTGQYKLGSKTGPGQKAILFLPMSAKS

[7] = mitochondrial membrane potential change in A549 cells, profiling panel, cell-based, JC-1 fluorescence, basal, 24 h, 100 nL (AID 1138); conditions: higher = more signal;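 note: A549 lung adenocarcinoma cells under basal conditions with no added stimulus; test concentration not given here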
[8] = tested on: Lefty1; assay: Lefty1 binders on small-molecule microarrays, primary screen, biochemical, small-molecule microarray, 635/667 nm fluorescence (AID 1139); conditions: small-molecule microarray binding, fluorescence 635/667; higher = more signal
[9] = tested on: wheat germ agglutinin (Triticum aestivum), Alexa647-labelled; assay: wheat germ agglutinin binders on compound microarrays, profiling panel, artefact control for SMM control-protein annotation, biochemical, small-molecule microarray, 635/667 nm fluorescence (AID 1140); conditions: WGA-A647 binding, 635 nm fluorescence, higher = more signal;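 note: score merges 667 nm feature emission with signal to noise over triplicate slides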
[10] = molecular target: Luciferin 4-monooxygenase (Photinus pyralis) (UniProt P08659); assay: firefly luciferase enzyme inhibitors, primary screen, biochemical, luminescence, purified enzyme, 2006 set (AID 1141); conditions: SteadyGlo luminescence, 30 min, higher = more signal, called active from +8 up or from −8 down;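 note: cell-free assay with purified firefly luciferase at 100 ng per well in PBS; test concentration not given here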
Chain of Luciferin 4-monooxygenase (Photinus pyralis) (P08659 whole entry, looked up): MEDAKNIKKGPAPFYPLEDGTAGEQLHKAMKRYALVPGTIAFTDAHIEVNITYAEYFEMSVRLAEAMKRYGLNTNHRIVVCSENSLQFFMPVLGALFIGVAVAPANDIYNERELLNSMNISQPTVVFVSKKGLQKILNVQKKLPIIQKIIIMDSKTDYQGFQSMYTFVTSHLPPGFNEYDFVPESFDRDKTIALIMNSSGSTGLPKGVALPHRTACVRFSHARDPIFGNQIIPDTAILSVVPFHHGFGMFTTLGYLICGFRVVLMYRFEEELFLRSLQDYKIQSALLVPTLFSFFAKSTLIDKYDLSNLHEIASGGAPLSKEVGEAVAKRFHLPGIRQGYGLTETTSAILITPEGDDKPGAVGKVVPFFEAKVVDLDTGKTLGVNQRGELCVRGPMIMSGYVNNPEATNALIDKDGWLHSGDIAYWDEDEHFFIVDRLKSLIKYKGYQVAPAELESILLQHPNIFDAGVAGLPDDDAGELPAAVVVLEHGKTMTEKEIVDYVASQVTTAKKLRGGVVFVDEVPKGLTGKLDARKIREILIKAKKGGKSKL

[11] = tested on: Wnt5a (protein binding on small-molecule microarray); assay: Wnt5a binders on small-molecule microarray, primary screen, biophysical, 635/667 nm fluorescence (AID 1142); conditions: 635 nm fluorescence, higher = more signal;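 note: fluorescence read at 667 nm with signal to noise per printed feature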
[12] = cell viability in Huh7 cells, primary screen, cytotoxicity control for HCV replication inhibitor project, CellTiter-Glo luminescence, basal, 48 h (AID 1143); conditions: Huh7 HCV replicon, higher = more signal, called active from +8 up or from −8 down;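 note: Huh7 hepatoma cells carrying a hepatitis C replication reporter with no stimulus; test concentration not given here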
[13] = P. aeruginosa biofilm formation inhibitors, primary screen, PAO1 strain, BacTiter-Glo luminescence, LB-PBS (AID 1144); conditions: 12 h, higher = more signal
[14] = CREB reporter modulators without forskolin, primary screen, cell-based, PC12, CRE-LacZ reporter, unstimulated (AID 1145); conditions: no forskolin, luminescence, 4.5 h, higher = more signal, called active from +8 up or from −8 down
[15] = CREB reporter modulators under forskolin, primary screen, cell-based, PC12, CRE-LacZ reporter, forskolin-stimulated (AID 1146); conditions: luminescence, 4.5 h, higher = more signal, called active from +8 up or from −8 down;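 note: PC12 cells with 6xCRE LacZ reporter stimulated by forskolin 10 µM; beta-galactosidase reporter signal reflecting CREB driven transcription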
[16] = molecular target: Streptavidin (Streptomyces avidinii) (UniProt P22629); assay: streptavidin binders on small-molecule microarray, primary screen, artefact control for SMM compound annotation, biophysical, 635/667 nm fluorescence (AID 1147); conditions: streptavidin binding, higher = more signal;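 note: signal reflects streptavidin binding to arrayed compounds as a control protein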
Chain of Streptavidin (Streptomyces avidinii) (P22629 whole entry, looked up): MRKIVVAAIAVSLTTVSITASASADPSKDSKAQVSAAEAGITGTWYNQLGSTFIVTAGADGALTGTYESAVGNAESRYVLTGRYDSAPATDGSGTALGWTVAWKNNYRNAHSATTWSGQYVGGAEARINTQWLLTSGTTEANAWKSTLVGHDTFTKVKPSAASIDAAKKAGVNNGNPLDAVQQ

[17] = small-molecule binders of probe aInhba, primary screen, biochemical, small-molecule microarray, 635/667 nm fluorescence (AID 1148); conditions: higher = more signal;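 note: score merges 667nm spot fluorescence with signal-to-noise for antibody binding to printed compounds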
[18] = molecular target: Torsin-1A (Homo sapiens) (UniProt O14656); assay: torsin A binders from cell lysate, primary screen, small-molecule microarray, wild-type, 635/667 nm (AID 1149); conditions: COS7 hTOR1A-WT lysate, 635 nm fluorescence, higher = more signal
Chain of Torsin-1A (Homo sapiens) (O14656 whole entry, looked up): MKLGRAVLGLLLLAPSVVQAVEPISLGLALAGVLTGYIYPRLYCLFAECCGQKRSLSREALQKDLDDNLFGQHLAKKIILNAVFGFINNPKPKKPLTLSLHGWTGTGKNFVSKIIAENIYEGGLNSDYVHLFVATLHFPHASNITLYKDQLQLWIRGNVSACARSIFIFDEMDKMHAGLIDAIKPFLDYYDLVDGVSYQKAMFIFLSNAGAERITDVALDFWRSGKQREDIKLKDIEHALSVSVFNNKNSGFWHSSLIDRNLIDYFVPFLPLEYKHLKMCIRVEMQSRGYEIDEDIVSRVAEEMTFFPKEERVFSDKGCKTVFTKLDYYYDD

[19] = molecular target: Torsin-1A (Homo sapiens) (UniProt O14656); assay: small-molecule binders of mutant TOR1A in lysate, primary screen, cell lysate, small-molecule microarray, COS7 lysate, 635/667 nm fluorescence (AID 1150); conditions: COS7 hTOR1A mutant lysate, 635 nm fluorescence, higher = more signal;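 note: score pools 667 nm emission and signal to noise measuring lysate protein binding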
[20] = tested on: Sonic hedgehog protein (Shh); assay: small-molecule binders of Shh protein, primary screen, biochemical, small-molecule microarray, 635/667 nm fluorescence (AID 1151); conditions: small-molecule microarray binding, 635 nm fluorescence; higher = more signal;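 note: Shh protein binding to compounds spotted on small-molecule microarray slides; score combines spot fluorescence intensity with signal-to-noise across triplicate slides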

SMILES | composite z-score [1] | composite z-score [2] | composite z-score [3] | composite z-score [4] | composite z-score [5] | composite z-score [6] | z-score [7] | composite z-score [8] | composite z-score [9] | z-score [10] | composite z-score [11] | z-score [12] | z-score [13] | z-score [14] | z-score [15] | composite z-score [16] | composite z-score [17] | composite z-score [18] | composite z-score [19] | composite z-score [20]
COCC(=C=CC[C@H](O)c1ccccc1OCCO)C[C@H](O)c1ccccn1 | 0.247 | 0.128 | -0.17 | -0.473 | 1.02 | 0.262 | 1.5 | 0.426 | -0.0118 | -1.02 (inactive) | 0.0611 | -0.0701 (inactive) | -0.214 (inactive) | 1.04 (inactive) | 0.126 (inactive) | -0.303 | -0.154 | -0.556 | 0.71 | 0.43
[N-]=[N+]=NCc1ccccc1C[C@@]1(C(N)=O)N=C(c2ccc(OCCCO)cc2)O[C@@H]1c1ccccc1 | 2.4 | 1.03 | 0.572 | 0.67 | 0.367 | -0.457 | 0.078 | -0.642 | 1.3 | -0.857 (inactive) | -0.182 | -3.28 (inactive) | 0.103 (inactive) | 0.498 (inactive) | -0.0576 (inactive) | 0.559 | 0.144 | 0.754 | 1.22 | -0.671
O=C1N(Cc2ccccc2)c2ccccc2C[C@]12N=C(c1ccc(OCCCO)cc1)O[C@@H]2c1ccccc1 | 1.1 | 1.03 | 1.7 | 0.529 | 1.1 | 1.36 | -0.911 | 0.492 | 0.186 | -1.74 (inactive) | 0.0361 | -4.72 (inactive) | -0.126 (inactive) | 1.75 (inactive) | -1.08 (inactive) | 0.0469 | -0.0221 | -0.569 | 0.812 | 0.837
C=CCC(OC(C)=O)[C@@H]1[C@@H](N(Cc2ccc(-c3ccccc3)cc2)C(=O)c2ccc(-c3ccccc3)cc2)c2cc(OCCCO)ccc2N1C(=O)c1ccc2ccccc2c1 (stereo not given in full) | -0.162 | 0.0751 | -0.138 | -0.239 | 0.707 | -0.193 | 0.657 | 0.476 | -0.094 | -0.424 (inactive) | 0.028 | 0.39 (inactive) | -0.0995 (inactive) | -0.23 (inactive) | 0.318 (inactive) | 0.485 | -0.101 | 0.0449 | -0.0178 | 0.255
COc1cc(NN2C(C(O)c3ccc(N(C)C)cc3)C=CC3C(=O)N(c4ccccc4)C(=O)C32)cc(OC)c1OC (stereo not given) | 0.555 | 1.03 | 0.0507 | 0.945 | 1.22 | -0.223 | 0.0531 | 0.0646 | 0.885 | 0.11 (inactive) | 0.0759 | -2.89 (inactive) | -0.414 (inactive) | -0.136 (inactive) | -0.259 (inactive) | 0.535 | 0.242 | -0.223 | 0.419 | -0.254
C=CC[C@@]1(C(=O)NCCCOC)N=C(c2ccc(OCCCO)cc2)O[C@@H]1c1ccccc1N=[N+]=[N-] | 2.2 | 1.21 | 0.474 | 1.03 | 1.28 | 0.0912 | 1.3 | -0.115 | 0.736 | -3.67 (inactive) | 0.452 | -2.67 (inactive) | -1.75 (inactive) | -0.711 (inactive) | -0.66 (inactive) | 0.77 | 0.0713 | -0.668 | -0.112 | -0.388
COC(=O)[C@@]1(Cc2ccc(OC)cc2)[C@H]2c3cc(C(=O)N(C)C)n(Cc4ccc(C)o4)c3C[C@H]2CN1C(=O)c1ccccc1 | 0.787 | 1.26 | 0.877 | 0.984 | 0.262 | -0.48 | 1.26 | -0.0198 | 1.1 | -18.5 (active) | 0.331 | -1.93 (inactive) | 1.15 (inactive) | -0.568 (inactive) | -0.46 (inactive) | 0.57 | 0.112 | -0.0657 | 0.567 | -0.797
[N-]=[N+]=Nc1ccccc1[C@H]1OC(c2ccc(OCCCO)cc2)=N[C@@]1(Cc1ccccc1)C(=O)NCCN1CCOCC1 | 1.65 | 1.23 | 0.309 | 0.996 | 1.21 | 0.989 | 2.49 | 0.624 | 1.2 | -4.32 (inactive) | 1.47 | -3.37 (inactive) | -0.395 (inactive) | -0.697 (inactive) | -1.62 (inactive) | 1.32 | 0.936 | 0.596 | 0.0723 | 1.44
Cc1ccc(S[C@]2(C(=O)NCC(F)(F)F)CC(=O)N(Cc3cc(C(F)(F)F)cc(C(F)(F)F)c3)[C@@H]2c2ccc(CO)cc2I)cc1 | 0.214 | -0.698 | -0.301 | -0.994 | -0.887 | -0.91 | -1.01 | -0.708 | -0.314 | 1.5 (inactive) | -0.676 | -3.02 (inactive) | -1.29 (inactive) | -0.529 (inactive) | 0.423 (inactive) | -0.978 | -0.153 | -0.877 | -0.902 | -0.58
CC[C@@H]1C=C(C(=O)O)[C@H](c2ccc(C#N)cc2)N1S(=O)(=O)c1ccc(C)cc1 | 3.35 | 0.845 | 0.941 | -0.0509 | -0.594 | -0.105 | -0.0902 | -0.833 | 1.09 | 0.522 (inactive) | 0.413 | -0.857 (inactive) | 0.24 (inactive) | -0.975 (inactive) | -0.397 (inactive) | 0.569 | -0.157 | 1.26 | 1.65 | 0.0698
